A short description of assay [1]: Human pregnane X receptor (PXR) small molecule agonists, qHTS cell viability counter screen (AID 1346977). Note: nearly all actives have a fitted effect of over 50% in size. Note: potency is the fitted concentration of half-maximal effect. The essentials:
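PXR-Luc HepG2 cells (2,000/well, 5% charcoal-stripped FBS) preincubated 5 hr, then exposed to compounds 24 hr at 37 C. Viability read in the same wells by CellTiter-Fluor fluorescence, reagent added at 23 hr, 1 hr incubation.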
(Quantitative high-throughput screening tests each substance at several concentrations.)

The nature of assay [2]: Caspase-3/7 induction in HepG2 cells by small molecules, qHTS assay (AID 1346978). Note: nearly all actives have a fitted effect of over 15% in size. The essentials:
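Wild-type HepG2 cells, 2,000/well, settled 5 hr at 37 C and 5% CO2, then compound-treated for 17 hr; caspase-3/7 activity read by luminescent Caspase-Glo 3/7 after 30 min at room temperature.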

Assay [3] is described as follows: Caspase-3/7 induction in CHO-K1 cells by small molecules, qHTS cell viability counter screen (AID 1346979). Note: nearly all actives have a fitted effect of over 35% in size. Note: potency is the fitted concentration of half-maximal effect. In outline:
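Wild-type CHO-K1 cells (1,500/well) treated with compound after 5 h plating; after 16 h at 37C, viability read as CellTiter-Fluor fluorescence following 1 h reagent incubation, in the same wells as the caspase read.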

A short description of assay [4]: Caspase-3/7 induction in HepG2 cells by small molecules, qHTS cell viability counter screen (AID 1346981). Note: nearly all actives have a fitted effect of over 30% in size. Note: potency is the fitted concentration of half-maximal effect. The essentials: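 Fluorescence read-out of live-cell protease activity (CellTiter-Fluor) after 1 hr with reagent. This was measured in the same wells as the caspase-3/7 luminescence, on HepG2 cells exposed to DMSO-dissolved compounds for 16 hr at 37 C.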
Assay [5] concerns the target Nuclear receptor subfamily 1 group I member 2 (Homo sapiens) (UniProt O75469). The assay can be described thus: Human pregnane X receptor (PXR) small molecule agonists, qHTS assay (AID 1346982). Note: nearly all actives have a fitted effect of over 35% in size. Note: potency is the fitted concentration of half-maximal effect. The essentials: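 HepG2 PXR-Luc reporter line, 5% charcoal-stripped FBS; 5 hr pre-incubation, compound (DMSO) 24 hr at 37 C/5% CO2; ONE-Glo 30 min RT; luminescence read-out.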

For assay [6], the target named is Cytochrome P450 2D6 (Homo sapiens) (UniProt P10635). Description: Cytochrome P450 Family 2 Subfamily D Member 6 (CYP2D6) small molecule antagonists: luciferase reporter qHTS assay (AID 1671196). Note: nearly all actives have a fitted effect of over 50% in size. Note: potency is the fitted concentration of half-maximal effect. The essentials: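 Luminogenic proluciferin substrate, CYP2D6 enzyme; 10 min RT preincubation with compound, NADPH regeneration system added, 1 h RT. Stop/detection reagent, 20 min RT, luminescence read (RLU). Signal proportional to CYP activity.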
In general terms: Reporter assays use an easily measured gene product as a stand-in for the process of interest.

Assay [7] addresses Cytochrome P450 2C9 (Homo sapiens) (UniProt P11712). Description: Cytochrome P450 Family 2 Subfamily C Member 9 (CYP2C9) small molecule antagonists: luciferase reporter qHTS assay (AID 1671198). Note: nearly all actives have a fitted effect of over 50% in size. Note: potency is the fitted concentration of half-maximal effect. The essentials: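 P450-Glo proluciferin substrate with CYP2C9 enzyme; 10 min RT preincubation, then NADPH regeneration 1 h at 37C; luciferin detection reagent 20 min RT, luminescence in relative luminescence units.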

Assay [8] has as its target Cytochrome P450 1A2 (Homo sapiens) (UniProt P05177). The assay can be described thus: Cytochrome P450 Family 1 Subfamily A Member 2 (CYP1A2) small molecule antagonists: luciferase reporter qHTS assay (AID 1671199). Note: nearly all actives have a fitted effect of over 50% in size. Note: potency is the fitted concentration of half-maximal effect. The essentials:
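Luminescence readout (relative luminescence units) after luciferin detection reagent, 20 min RT. Preceded by 1 h room-temperature CYP1A2 reaction with NADPH regeneration solution following 10 min compound preincubation with enzyme and proluciferin substrate. Furafylline positive control.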

Assay [9] concerns the target Voltage-gated inwardly rectifying potassium channel KCNH2 (Homo sapiens) (UniProt Q12809). The assay can be described thus: Human Ether-a-go-go-Related Gene (hERG) channel small molecule antagonists: fluorescence cell-based qHTS assay (AID 1671200). The essentials:
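hERG-U2OS cells plated overnight at 37 C, loaded with FluxOR II dye 1 h at RT in dark; after 10 min, thallium stimulus added. Fluorescence (480/540 nm) read kinetically for 2 min at 1 s intervals.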
(In general: The hERG channel carries a current that helps repolarise heart muscle cells.)

For assay [10], the target named is Cytochrome P450 3A4 (Homo sapiens) (UniProt P08684). The assay can be described thus: Cytochrome P450 Family 3 Subfamily A Member 4 (CYP3A4) small molecule antagonists: luciferase reporter qHTS assay (AID 1671201). Note: nearly all actives have a fitted effect of over 50% in size. Note: potency is the fitted concentration of half-maximal effect. In outline:
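P450-Glo CYP3A4 luminescent assay: compounds preincubated 10 min at room temperature with enzyme and proluciferin substrate, NADPH regeneration added, 1 h room-temperature reaction, stopped with luciferin detection reagent; luminescence read after 20 min. Ketoconazole positive control.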

The nature of assay [11]: Caspase-3/7 induction in CHO-K1 cells by small molecules, qHTS assay (AID 1346980). Note: nearly all actives have a fitted effect of over 15% in size. In outline:
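Wild-type CHO-K1 cells exposed to compounds for 17hr at 37 C, 5% CO2. Caspase-3/7 activity then measured by Caspase-Glo 3/7 luminescence after 30min at room temperature.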

For assay [12], the target named is Cytochrome P450 2C19 (Homo sapiens) (UniProt P33261). The assay can be described thus: Cytochrome P450 Family 2 Subfamily C Member 19 (CYP2C19) small molecule antagonists: luciferase reporter qHTS assay (AID 1671197). Note: nearly all actives have a fitted effect of over 65% in size. Note: potency is the fitted concentration of half-maximal effect. The essentials:
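Light output is proportional to CYP2C19 activity: proluciferin substrate is converted to luciferin, then detected by a luciferin detection reagent that also stops the 1 h, 37C NADPH-driven reaction. Ketoconazole serves as positive control.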

Assay [13] addresses Nuclear receptor subfamily 1 group I member 2 (Rattus norvegicus) (UniProt Q9R1A7). Description: Rat pregnane X receptor (rPXR) activation by small molecules, qHTS assay (AID 1346983). Note: nearly all actives have a fitted effect of over 20% in size. The settings on record: rPXR luciferase reporter cells, One-Glo luminescence, 24 h; max activation: stronger effect = higher value. In outline: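 Cell-based rPXR activation assay: rPXR cells, 2,000 per well, rested 5hr at 37 C, then exposed to compounds in DMSO for 24 hr at 37 C. Luciferase activity read by One-Glo luminescence after 30 min at room temperature.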

Assay [14] concerns the target Nuclear receptor subfamily 1 group I member 2 (Homo sapiens) (UniProt O75469). Description: CYP3A4 induction through human pregnane X receptor (PXR) by small molecules, qHTS assay (AID 1346984). Note: nearly all actives have a fitted effect of over 40% in size. The essentials:
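HepG2-derived DPX-2 line carrying PXR plus a CYP3A4-promoter luciferase reporter; cells plated 5 hr, compound-exposed 24 hr at 37C. CYP3A4 activity probed with 3uM (final) Luciferin-IPA for 3hr, then luciferase read after One-Glo.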

The target is the same in assay [15]. Description: Human pregnane X receptor (PXR) activation by small molecules, qHTS assay (AID 1346985). Note: nearly all actives have a fitted effect of over 40% in size. In outline: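 DPX-2 cells (HepG2 co-transfected with a PXR response element and a CYP3A4-promoter luciferase construct) were seeded at 2,000 per well, rested 5 hr at 37C, then exposed to DMSO-dissolved compounds for 24 hr. Activation was read as luciferase luminescence.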

Values without a mark were called inactive. Records with an inconclusive call do not appear. Active and inactive are the calls of the source. Calls come from the whole dose curve; as a rule, active = well fitted curve in the direction sought with a large enough effect in the repeat runs; inconclusive = weak or mixed curves; inactive = no such curve, though single readings can be large; an effect the other way counts as inactive or inconclusive.
% is set by controls: 0 for no effect and ±100 for the full control effect.

Sequence of Nuclear receptor subfamily 1 group I member 2 (Rattus norvegicus) (Q9R1A7 whole entry, looked up): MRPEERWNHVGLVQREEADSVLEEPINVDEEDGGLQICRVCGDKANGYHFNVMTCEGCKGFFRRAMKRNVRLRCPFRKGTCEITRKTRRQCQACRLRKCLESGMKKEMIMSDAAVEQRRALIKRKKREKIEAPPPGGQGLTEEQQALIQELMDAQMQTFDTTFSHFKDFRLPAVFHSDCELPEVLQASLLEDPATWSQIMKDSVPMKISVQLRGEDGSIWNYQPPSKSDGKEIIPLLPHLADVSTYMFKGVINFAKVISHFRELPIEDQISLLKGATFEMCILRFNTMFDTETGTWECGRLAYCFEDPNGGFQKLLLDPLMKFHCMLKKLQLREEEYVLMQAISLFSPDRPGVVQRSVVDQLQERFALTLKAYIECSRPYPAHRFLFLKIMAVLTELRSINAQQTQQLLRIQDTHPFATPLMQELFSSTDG
Sequence of Cytochrome P450 1A2 (Homo sapiens) (P05177 whole entry, looked up): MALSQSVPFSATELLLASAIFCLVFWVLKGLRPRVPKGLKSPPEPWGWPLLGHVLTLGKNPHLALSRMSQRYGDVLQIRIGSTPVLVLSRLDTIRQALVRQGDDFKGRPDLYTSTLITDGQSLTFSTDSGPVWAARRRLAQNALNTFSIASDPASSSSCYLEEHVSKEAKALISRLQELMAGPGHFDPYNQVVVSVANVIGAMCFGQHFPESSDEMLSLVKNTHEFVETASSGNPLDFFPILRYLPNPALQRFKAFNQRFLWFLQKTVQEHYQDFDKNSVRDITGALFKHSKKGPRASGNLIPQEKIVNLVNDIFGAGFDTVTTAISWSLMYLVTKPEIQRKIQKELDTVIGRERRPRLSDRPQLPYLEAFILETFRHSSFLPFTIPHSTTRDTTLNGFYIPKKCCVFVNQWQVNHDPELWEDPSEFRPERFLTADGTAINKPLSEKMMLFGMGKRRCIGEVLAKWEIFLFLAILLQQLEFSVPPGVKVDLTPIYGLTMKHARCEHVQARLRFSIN
Sequence of Nuclear receptor subfamily 1 group I member 2 (Homo sapiens) (O75469 whole entry, looked up): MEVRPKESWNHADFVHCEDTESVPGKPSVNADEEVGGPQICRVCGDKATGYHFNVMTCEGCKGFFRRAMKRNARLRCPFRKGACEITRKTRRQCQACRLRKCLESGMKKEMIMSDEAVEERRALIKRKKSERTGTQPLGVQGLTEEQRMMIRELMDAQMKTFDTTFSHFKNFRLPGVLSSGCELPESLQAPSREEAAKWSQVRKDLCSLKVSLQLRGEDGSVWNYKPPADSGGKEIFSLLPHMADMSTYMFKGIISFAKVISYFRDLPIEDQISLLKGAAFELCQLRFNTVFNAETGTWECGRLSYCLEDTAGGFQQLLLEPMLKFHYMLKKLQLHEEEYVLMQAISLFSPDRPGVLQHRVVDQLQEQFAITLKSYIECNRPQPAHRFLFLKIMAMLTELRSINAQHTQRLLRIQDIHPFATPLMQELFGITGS
Sequence of Cytochrome P450 2D6 (Homo sapiens) (P10635 whole entry, looked up): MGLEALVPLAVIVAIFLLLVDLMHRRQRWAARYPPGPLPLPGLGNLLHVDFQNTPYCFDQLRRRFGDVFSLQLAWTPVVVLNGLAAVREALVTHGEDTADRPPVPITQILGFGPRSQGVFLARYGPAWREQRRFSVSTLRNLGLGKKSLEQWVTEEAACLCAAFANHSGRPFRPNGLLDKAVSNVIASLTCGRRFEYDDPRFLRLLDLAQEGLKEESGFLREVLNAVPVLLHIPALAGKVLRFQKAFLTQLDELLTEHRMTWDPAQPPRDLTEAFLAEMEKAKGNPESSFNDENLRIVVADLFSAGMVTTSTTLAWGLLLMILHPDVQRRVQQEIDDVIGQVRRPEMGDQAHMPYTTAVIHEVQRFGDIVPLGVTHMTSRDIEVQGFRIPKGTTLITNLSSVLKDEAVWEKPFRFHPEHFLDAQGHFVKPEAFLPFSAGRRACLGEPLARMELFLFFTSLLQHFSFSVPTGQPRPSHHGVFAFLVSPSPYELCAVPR
Sequence of Cytochrome P450 2C9 (Homo sapiens) (P11712 whole entry, looked up): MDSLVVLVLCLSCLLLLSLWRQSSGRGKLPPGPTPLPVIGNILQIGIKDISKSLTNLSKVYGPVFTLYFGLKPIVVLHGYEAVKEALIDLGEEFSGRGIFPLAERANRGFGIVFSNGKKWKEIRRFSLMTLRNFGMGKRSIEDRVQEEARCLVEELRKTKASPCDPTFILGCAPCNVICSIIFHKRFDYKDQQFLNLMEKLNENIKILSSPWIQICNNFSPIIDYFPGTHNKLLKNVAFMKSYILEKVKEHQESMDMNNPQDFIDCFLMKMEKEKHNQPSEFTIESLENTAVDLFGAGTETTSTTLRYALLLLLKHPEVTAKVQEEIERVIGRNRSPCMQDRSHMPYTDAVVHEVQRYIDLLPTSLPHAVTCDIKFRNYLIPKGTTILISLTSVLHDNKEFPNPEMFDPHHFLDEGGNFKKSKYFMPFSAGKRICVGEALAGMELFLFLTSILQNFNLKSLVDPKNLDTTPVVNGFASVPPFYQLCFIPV
Sequence of Voltage-gated inwardly rectifying potassium channel KCNH2 (Homo sapiens) (Q12809 whole entry, looked up): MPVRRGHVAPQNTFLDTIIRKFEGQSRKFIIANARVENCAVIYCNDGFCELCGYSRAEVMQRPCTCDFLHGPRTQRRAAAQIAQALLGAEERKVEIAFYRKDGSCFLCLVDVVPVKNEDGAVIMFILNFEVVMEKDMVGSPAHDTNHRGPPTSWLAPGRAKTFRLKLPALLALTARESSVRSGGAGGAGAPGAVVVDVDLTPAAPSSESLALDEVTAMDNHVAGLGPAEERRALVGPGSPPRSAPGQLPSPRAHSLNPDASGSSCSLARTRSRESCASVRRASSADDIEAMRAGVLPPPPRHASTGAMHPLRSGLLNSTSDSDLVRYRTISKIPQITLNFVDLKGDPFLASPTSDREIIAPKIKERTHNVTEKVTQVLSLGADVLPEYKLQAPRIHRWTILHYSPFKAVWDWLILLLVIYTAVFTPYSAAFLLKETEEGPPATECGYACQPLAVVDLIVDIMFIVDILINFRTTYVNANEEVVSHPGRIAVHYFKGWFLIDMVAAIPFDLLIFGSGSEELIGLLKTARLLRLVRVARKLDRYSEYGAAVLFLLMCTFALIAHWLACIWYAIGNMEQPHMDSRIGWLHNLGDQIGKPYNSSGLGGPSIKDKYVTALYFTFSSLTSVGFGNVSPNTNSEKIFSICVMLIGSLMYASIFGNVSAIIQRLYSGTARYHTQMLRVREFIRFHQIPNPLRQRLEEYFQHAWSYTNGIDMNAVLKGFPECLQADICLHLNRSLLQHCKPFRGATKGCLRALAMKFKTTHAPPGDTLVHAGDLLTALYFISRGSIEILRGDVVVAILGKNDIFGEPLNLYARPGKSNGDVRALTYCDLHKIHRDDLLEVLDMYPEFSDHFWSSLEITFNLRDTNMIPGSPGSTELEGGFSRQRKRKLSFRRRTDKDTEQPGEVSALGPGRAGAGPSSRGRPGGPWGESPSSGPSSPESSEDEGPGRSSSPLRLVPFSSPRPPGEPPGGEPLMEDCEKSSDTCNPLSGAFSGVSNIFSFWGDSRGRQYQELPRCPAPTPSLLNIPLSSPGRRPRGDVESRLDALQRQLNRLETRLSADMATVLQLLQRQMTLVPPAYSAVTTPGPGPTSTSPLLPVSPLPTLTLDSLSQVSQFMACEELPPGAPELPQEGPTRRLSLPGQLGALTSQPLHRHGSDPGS
Sequence of Cytochrome P450 2C19 (Homo sapiens) (P33261 whole entry, looked up): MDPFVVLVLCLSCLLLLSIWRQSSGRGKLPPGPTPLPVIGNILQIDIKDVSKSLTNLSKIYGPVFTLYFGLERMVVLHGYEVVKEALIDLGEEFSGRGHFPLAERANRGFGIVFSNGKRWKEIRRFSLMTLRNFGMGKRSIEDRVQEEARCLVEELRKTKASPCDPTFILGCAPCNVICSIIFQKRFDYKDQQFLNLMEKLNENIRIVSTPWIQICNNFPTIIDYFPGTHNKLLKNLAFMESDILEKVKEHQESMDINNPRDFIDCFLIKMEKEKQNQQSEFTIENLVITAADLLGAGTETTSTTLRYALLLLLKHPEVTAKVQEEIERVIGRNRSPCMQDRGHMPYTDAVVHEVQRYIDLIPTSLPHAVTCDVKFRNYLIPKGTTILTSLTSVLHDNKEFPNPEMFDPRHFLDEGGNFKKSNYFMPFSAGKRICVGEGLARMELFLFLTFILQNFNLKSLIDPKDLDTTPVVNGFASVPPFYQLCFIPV
Sequence of Cytochrome P450 3A4 (Homo sapiens) (P08684 whole entry, looked up): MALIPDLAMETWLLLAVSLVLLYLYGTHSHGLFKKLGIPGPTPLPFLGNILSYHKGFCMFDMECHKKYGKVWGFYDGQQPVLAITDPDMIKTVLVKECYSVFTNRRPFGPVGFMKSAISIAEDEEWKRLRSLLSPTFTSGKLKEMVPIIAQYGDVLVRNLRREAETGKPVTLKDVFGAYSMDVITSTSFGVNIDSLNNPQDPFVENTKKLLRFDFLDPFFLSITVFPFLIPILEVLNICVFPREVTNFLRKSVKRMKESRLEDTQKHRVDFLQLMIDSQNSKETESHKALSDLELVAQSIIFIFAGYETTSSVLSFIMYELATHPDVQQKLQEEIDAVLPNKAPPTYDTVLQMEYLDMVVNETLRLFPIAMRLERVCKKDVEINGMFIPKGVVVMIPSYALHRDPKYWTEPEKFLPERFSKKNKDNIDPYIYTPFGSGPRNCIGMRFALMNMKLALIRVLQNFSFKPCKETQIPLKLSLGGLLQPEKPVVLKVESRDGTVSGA

For the compound `c1cc(N(CC2CO2)CC2CO2)ccc1Cc1ccc(N(CC2CO2)CC2CO2)cc1` (configuration not stated), the Potency in [1] is 54.5 µM (active); in assay [3] it was 54.5 µM (active); in assay [4], 61.1 µM (active); in assay [5] it was 27.3 µM (active); in [7], 17.8 µM (active); in assay [10], 12.6 µM (active). Besides, the Potency result in assay [2], in assay [6], in assay [8] and in assay [9] was “inactive” throughout.
As for `CC1CC(C)C(=O)C1=O` (configuration not stated), the Potency result in [1], in assay [2], in [11], in assay [4], in assay [5] and in assay [6] was “inactive” throughout. In addition, the Potency entry in [12], in assay [7], in [8], in assay [9] and in [10] was “inactive” throughout.
As for `O=C1c2ccccc2C(=O)C1c1nc2ccccc2c(Br)c1O`, the Potency entry in [1], in assay [2], in assay [6], in [12] and in [9] was “inactive” each time. In addition, the Potency is 61.1 µM (active) in assay [5] and 10 µM (active) in assay [8].
Consider `CN1C(C(=O)Nc2ccccn2)=C(O)c2sccc2S1(=O)=O`, for which the Potency result in assay [1], in assay [2], in assay [11], in assay [4], in assay [5] and in assay [14] was “inactive” each time. The Potency entry in assay [15], in assay [6], in assay [12], in assay [8], in assay [9] and in assay [10] was “inactive” throughout. Moreover, the max activation in [13] was -1.49%. Moreover, in [7], the Potency was 13.8 µM (active).
Consider `O=C1CCCCCCCCCCOCCCCO1`, for which the Potency result in assay [1], in assay [2], in assay [3], in [4] and in [5] was “inactive” in each case. Further, the Potency in assay [8] is 35.6 µM (active); in [10] it was 39.9 µM (active).
With `C/C=C\C/C=C/CCCCCCCCOC(C)=O`, the Potency entry in [1], in assay [2], in assay [11] and in assay [4] was “inactive” throughout. The Potency in [5] was 61.1 µM (active); in assay [6] it was 39.9 µM (active); in assay [12], 15.9 µM (active); in assay [7], 12.6 µM (active); in [8], 31.7 µM (active); in assay [10], 15.9 µM (active).
In the case of `COc1ncnc(NS(=O)(=O)c2ccc(N)cc2)c1OC`, the Potency entry in [1], in assay [2], in assay [3], in [5], in assay [14] and in assay [15] was “inactive” each time. Further, the Potency result in [6], in [7], in assay [8], in assay [9] and in assay [10] was “inactive” in each case. Also, the max activation in assay [13] is -3.86%.
Regarding `O=[N+]([O-])c1ccc(Nc2ccc(Nc3ccccc3)c(S(=O)(=O)O)c2)c([N+](=O)[O-])c1`, the Potency in [1] was 68.6 µM (active); in [3] it was 54.5 µM (active); in [4], 61.1 µM (active); in assay [7], 35.6 µM (active). In addition, the Potency result in [2], in assay [8], in assay [9] and in assay [10] was “inactive” throughout.
For the compound `CC(=O)c1cc2ccccc2s1`, the Potency result in [1], in assay [2], in assay [11], in assay [4], in assay [5] and in [7] was “inactive” in each case. In addition, the Potency entry in [9] and in assay [10] was “inactive” each time. The Potency in [8] is 6.92 µM (active).
On to `COc1cc(N)c(Cl)cc1C(=O)NC1CCN(CCCOc2ccc(F)cc2)CC1OC` (configuration not stated), for which the figures for the Potency in assay [1] and in [12] were 29.8 µM (active) and 15.5 µM (active), respectively. Moreover, the Potency entry in assay [2], in [11], in assay [5], in assay [15], in [7] and in [8] was “inactive” throughout. In assay [13], the max activation is -2.9%.

These data come from PubChem BioAssay (Tox21).
